# What was measured:
# Assay in all cases: PBM; 200 nM protein, PBS
# Details in all cases: dsDNA, one strand shown
# HESX1 [1] = molecular target: HESX1 (Homo sapiens, UniProt Q9UBX0 95-180, R165K)
# HOXB4 [2] = molecular target: HOXB4 (Homo sapiens, UniProt P17483 148-234)
# HESX1 [3] = molecular target: HESX1 (Homo sapiens, UniProt Q9UBX0 95-180)
# HOXB4 [4] = molecular target: HOXB4 (Homo sapiens, UniProt P17483 148-234, V174I)
# PROP1 [5] = molecular target: PROP1 (Homo sapiens, UniProt O75360 56-141)
# HESX1 [6] = molecular target: HESX1 (Homo sapiens, UniProt Q9UBX0 95-180, R109Q)
# PROP1 [7] = molecular target: PROP1 (Homo sapiens, UniProt O75360 56-141, R99H)
# HESX1 [8] = molecular target: HESX1 (Homo sapiens, UniProt Q9UBX0 95-180, P111T)
# PROP1 [9] = molecular target: PROP1 (Homo sapiens, UniProt O75360 56-141, F88S)
# HESX1 [10] = molecular target: HESX1 (Homo sapiens, UniProt Q9UBX0 95-180, F115L)
# SHOX [11] = molecular target: SHOX (Homo sapiens, UniProt O15266 103-189)
# ALX1 [12] = molecular target: ALX1 (Homo sapiens, UniProt Q15699 118-204, L144V)
# ALX3 [13] = molecular target: ALX3 (Homo sapiens, UniProt O95076 139-225, N203Q)
# SHOX [14] = molecular target: SHOX (Homo sapiens, UniProt O15266 103-189, R173C)
# ALX1 [15] = molecular target: ALX1 (Homo sapiens, UniProt Q15699 118-204, L144R)
# ALX3 [16] = molecular target: ALX3 (Homo sapiens, UniProt O95076 139-225)
# ALX3 [17] = molecular target: ALX3 (Homo sapiens, UniProt O95076 139-225, L168Q)
# ALX3 [18] = molecular target: ALX3 (Homo sapiens, UniProt O95076 139-225, L168V)
# ALX1 [19] = molecular target: ALX1 (Homo sapiens, UniProt Q15699 118-204)
# ALX3 [20] = molecular target: ALX3 (Homo sapiens, UniProt O95076 139-225, N203S)
# Sequence of ALX3 (Homo sapiens, UniProt O95076 139-225, N203S) (O95076 139-225 N203S): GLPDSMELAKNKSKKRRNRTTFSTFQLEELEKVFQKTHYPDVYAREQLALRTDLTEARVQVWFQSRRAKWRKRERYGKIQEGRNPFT
# Sequence of ALX3 (Homo sapiens, UniProt O95076 139-225, L168V) (O95076 139-225 L168V): as the sequence (O95076 139-225 N203S) above, with L30V, S65N counted along it
# Sequence of SHOX (Homo sapiens, UniProt O15266 103-189) (O15266 103-189): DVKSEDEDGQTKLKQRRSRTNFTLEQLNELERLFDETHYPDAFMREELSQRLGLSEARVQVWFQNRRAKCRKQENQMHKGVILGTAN
# Sequence of SHOX (Homo sapiens, UniProt O15266 103-189, R173C) (O15266 103-189 R173C): as the sequence (O15266 103-189) above, with R71C counted along it
# Sequence of HESX1 (Homo sapiens, UniProt Q9UBX0 95-180, R165K) (Q9UBX0 95-180 R165K): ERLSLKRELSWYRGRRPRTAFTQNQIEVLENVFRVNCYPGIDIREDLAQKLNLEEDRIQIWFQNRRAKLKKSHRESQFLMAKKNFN
# Sequence of HESX1 (Homo sapiens, UniProt Q9UBX0 95-180, F115L) (Q9UBX0 95-180 F115L): as the sequence (Q9UBX0 95-180 R165K) above, with F21L, K71R counted along it
# Sequence of HESX1 (Homo sapiens, UniProt Q9UBX0 95-180, P111T) (Q9UBX0 95-180 P111T): as the sequence (Q9UBX0 95-180 R165K) above, with P17T, K71R counted along it
# Sequence of PROP1 (Homo sapiens, UniProt O75360 56-141, R99H) (O75360 56-141 R99H): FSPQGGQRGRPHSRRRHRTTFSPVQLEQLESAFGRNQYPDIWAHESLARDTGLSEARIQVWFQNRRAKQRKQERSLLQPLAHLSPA
# Sequence of ALX1 (Homo sapiens, UniProt Q15699 118-204, L144R) (Q15699 118-204 L144R): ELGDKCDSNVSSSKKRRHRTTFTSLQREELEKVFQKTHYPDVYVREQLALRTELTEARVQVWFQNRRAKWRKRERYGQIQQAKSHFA
# Sequence of ALX3 (Homo sapiens, UniProt O95076 139-225, N203Q) (O95076 139-225 N203Q): as the sequence (O95076 139-225 N203S) above, with S65Q counted along it
# Sequence of ALX3 (Homo sapiens, UniProt O95076 139-225, L168Q) (O95076 139-225 L168Q): as the sequence (O95076 139-225 N203S) above, with L30Q, S65N counted along it
# Sequence of HESX1 (Homo sapiens, UniProt Q9UBX0 95-180) (Q9UBX0 95-180): as the sequence (Q9UBX0 95-180 R165K) above, with K71R counted along it
# Sequence of HESX1 (Homo sapiens, UniProt Q9UBX0 95-180, R109Q) (Q9UBX0 95-180 R109Q): as the sequence (Q9UBX0 95-180 R165K) above, with R15Q, K71R counted along it
# Sequence of HOXB4 (Homo sapiens, UniProt P17483 148-234) (P17483 148-234): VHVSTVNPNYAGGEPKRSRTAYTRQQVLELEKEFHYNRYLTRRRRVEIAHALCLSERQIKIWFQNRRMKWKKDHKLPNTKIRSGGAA
# Sequence of PROP1 (Homo sapiens, UniProt O75360 56-141, F88S) (O75360 56-141 F88S): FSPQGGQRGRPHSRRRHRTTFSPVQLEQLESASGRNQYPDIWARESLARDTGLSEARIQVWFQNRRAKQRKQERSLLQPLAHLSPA
# Sequence of PROP1 (Homo sapiens, UniProt O75360 56-141) (O75360 56-141): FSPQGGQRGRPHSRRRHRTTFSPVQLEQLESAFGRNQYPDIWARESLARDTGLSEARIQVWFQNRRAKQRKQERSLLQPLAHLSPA
# Sequence of ALX3 (Homo sapiens, UniProt O95076 139-225) (O95076 139-225): as the sequence (O95076 139-225 N203S) above, with S65N counted along it
# Sequence of ALX1 (Homo sapiens, UniProt Q15699 118-204, L144V) (Q15699 118-204 L144V): as the sequence (Q15699 118-204 L144R) above, with R27V counted along it
# Sequence of ALX1 (Homo sapiens, UniProt Q15699 118-204) (Q15699 118-204): as the sequence (Q15699 118-204 L144R) above, with R27L counted along it
# Sequence of HOXB4 (Homo sapiens, UniProt P17483 148-234, V174I) (P17483 148-234 V174I): as the sequence (P17483 148-234) above, with V27I counted along it
Sequence,binding signal (HESX1 [1]),binding signal (HOXB4 [2]),binding signal (HESX1 [3]),binding signal (HOXB4 [4]),binding signal (PROP1 [5]),binding signal (HESX1 [6]),binding signal (PROP1 [7]),binding signal (HESX1 [8]),binding signal (PROP1 [9]),binding signal (HESX1 [10]),binding signal (SHOX [11]),binding signal (ALX1 [12]),binding signal (ALX3 [13]),binding signal (SHOX [14]),binding signal (ALX1 [15]),binding signal (ALX3 [16]),binding signal (ALX3 [17]),binding signal (ALX3 [18]),binding signal (ALX1 [19]),binding signal (ALX3 [20])
CCAGGTCC,"6.37 upbm affinity estimate (log intensity, higher = more binding, comparable within an allelic series)","7.71 upbm affinity estimate (log intensity, higher = more binding, comparable within an allelic series)","6.39 upbm affinity estimate (log intensity, higher = more binding, comparable within an allelic series)","7.79 upbm affinity estimate (log intensity, higher = more binding, comparable within an allelic series)","6.63 upbm affinity estimate (log intensity, higher = more binding, comparable within an allelic series)","6.29 upbm affinity estimate (log intensity, higher = more binding, comparable within an allelic series)","6.65 upbm affinity estimate (log intensity, higher = more binding, comparable within an allelic series)","6.38 upbm affinity estimate (log intensity, higher = more binding, comparable within an allelic series)","6.38 upbm affinity estimate (log intensity, higher = more binding, comparable within an allelic series)","6.42 upbm affinity estimate (log intensity, higher = more binding, comparable within an allelic series)",–,–,–,–,–,–,–,–,–,–
AATTAGTC,"11.5 upbm affinity estimate (log intensity, higher = more binding, comparable within an allelic series)","12.4 upbm affinity estimate (log intensity, higher = more binding, comparable within an allelic series)","11.8 upbm affinity estimate (log intensity, higher = more binding, comparable within an allelic series)","13 upbm affinity estimate (log intensity, higher = more binding, comparable within an allelic series)","11.1 upbm affinity estimate (log intensity, higher = more binding, comparable within an allelic series)","8.88 upbm affinity estimate (log intensity, higher = more binding, comparable within an allelic series)","11 upbm affinity estimate (log intensity, higher = more binding, comparable within an allelic series)","10.4 upbm affinity estimate (log intensity, higher = more binding, comparable within an allelic series)","7.67 upbm affinity estimate (log intensity, higher = more binding, comparable within an allelic series)","7.67 upbm affinity estimate (log intensity, higher = more binding, comparable within an allelic series)","11.7 upbm affinity estimate (log intensity, higher = more binding, comparable within an allelic series)","11.5 upbm affinity estimate (log intensity, higher = more binding, comparable within an allelic series)","8.3 upbm affinity estimate (log intensity, higher = more binding, comparable within an allelic series)","9.37 upbm affinity estimate (log intensity, higher = more binding, comparable within an allelic series)","11.1 upbm affinity estimate (log intensity, higher = more binding, comparable within an allelic series)","12.2 upbm affinity estimate (log intensity, higher = more binding, comparable within an allelic series)","10.3 upbm affinity estimate (log intensity, higher = more binding, comparable within an allelic series)","9.88 upbm affinity estimate (log intensity, higher = more binding, comparable within an allelic series)","12.1 upbm affinity estimate (log intensity, higher = more binding, comparable within an allelic series)","8.39 upbm affinity estimate (log intensity, higher = more binding, comparable within an allelic series)"
ACAATTAA,"12.1 upbm affinity estimate (log intensity, higher = more binding, comparable within an allelic series)","13 upbm affinity estimate (log intensity, higher = more binding, comparable within an allelic series)","12.2 upbm affinity estimate (log intensity, higher = more binding, comparable within an allelic series)","13.7 upbm affinity estimate (log intensity, higher = more binding, comparable within an allelic series)","11.2 upbm affinity estimate (log intensity, higher = more binding, comparable within an allelic series)","8.86 upbm affinity estimate (log intensity, higher = more binding, comparable within an allelic series)","11.1 upbm affinity estimate (log intensity, higher = more binding, comparable within an allelic series)","10.8 upbm affinity estimate (log intensity, higher = more binding, comparable within an allelic series)","7.71 upbm affinity estimate (log intensity, higher = more binding, comparable within an allelic series)","7.77 upbm affinity estimate (log intensity, higher = more binding, comparable within an allelic series)","11.6 upbm affinity estimate (log intensity, higher = more binding, comparable within an allelic series)","11.4 upbm affinity estimate (log intensity, higher = more binding, comparable within an allelic series)","8.46 upbm affinity estimate (log intensity, higher = more binding, comparable within an allelic series)","9.44 upbm affinity estimate (log intensity, higher = more binding, comparable within an allelic series)","11.1 upbm affinity estimate (log intensity, higher = more binding, comparable within an allelic series)","12.3 upbm affinity estimate (log intensity, higher = more binding, comparable within an allelic series)","10.4 upbm affinity estimate (log intensity, higher = more binding, comparable within an allelic series)","9.93 upbm affinity estimate (log intensity, higher = more binding, comparable within an allelic series)","12 upbm affinity estimate (log intensity, higher = more binding, comparable within an allelic series)","8.59 upbm affinity estimate (log intensity, higher = more binding, comparable within an allelic series)"
ATTAATAG,"10.6 upbm affinity estimate (log intensity, higher = more binding, comparable within an allelic series)","13 upbm affinity estimate (log intensity, higher = more binding, comparable within an allelic series)","10.6 upbm affinity estimate (log intensity, higher = more binding, comparable within an allelic series)","13.7 upbm affinity estimate (log intensity, higher = more binding, comparable within an allelic series)",–,"8.2 upbm affinity estimate (log intensity, higher = more binding, comparable within an allelic series)",–,"9.29 upbm affinity estimate (log intensity, higher = more binding, comparable within an allelic series)",–,"7.97 upbm affinity estimate (log intensity, higher = more binding, comparable within an allelic series)",–,–,"8.58 upbm affinity estimate (log intensity, higher = more binding, comparable within an allelic series)",–,–,–,–,–,–,–
ATAATTGA,"13.1 upbm affinity estimate (log intensity, higher = more binding, comparable within an allelic series)","13 upbm affinity estimate (log intensity, higher = more binding, comparable within an allelic series)","13.1 upbm affinity estimate (log intensity, higher = more binding, comparable within an allelic series)","13.7 upbm affinity estimate (log intensity, higher = more binding, comparable within an allelic series)","11.6 upbm affinity estimate (log intensity, higher = more binding, comparable within an allelic series)","9.23 upbm affinity estimate (log intensity, higher = more binding, comparable within an allelic series)","11.8 upbm affinity estimate (log intensity, higher = more binding, comparable within an allelic series)","11.7 upbm affinity estimate (log intensity, higher = more binding, comparable within an allelic series)","7.86 upbm affinity estimate (log intensity, higher = more binding, comparable within an allelic series)","8.13 upbm affinity estimate (log intensity, higher = more binding, comparable within an allelic series)","12.3 upbm affinity estimate (log intensity, higher = more binding, comparable within an allelic series)","11.7 upbm affinity estimate (log intensity, higher = more binding, comparable within an allelic series)","8.47 upbm affinity estimate (log intensity, higher = more binding, comparable within an allelic series)","9.68 upbm affinity estimate (log intensity, higher = more binding, comparable within an allelic series)","11.5 upbm affinity estimate (log intensity, higher = more binding, comparable within an allelic series)","12.5 upbm affinity estimate (log intensity, higher = more binding, comparable within an allelic series)","10.7 upbm affinity estimate (log intensity, higher = more binding, comparable within an allelic series)","10.2 upbm affinity estimate (log intensity, higher = more binding, comparable within an allelic series)","12.3 upbm affinity estimate (log intensity, higher = more binding, comparable within an allelic series)","8.62 upbm affinity estimate (log intensity, higher = more binding, comparable within an allelic series)"

# Source: paper PMC11006913
